Screening data deposited in PubChem BioAssay by several laboratories.
Only some compounds are listed: those with a hit (about 1.3% of all), similar ones and a draw of the others.
CCHFV vOTU inh: CCHFV vOTU protease inhibition. Pep-AMC fluorescence. inhibition, % at 11.5 µM. 0.55% of 370,000 active; in the data active means inhibition above about 30%; further: 0% = vehicle wells with enzyme and 100% = no enzyme wells
Vc quorum ag: quorum light induction in luxS cqsA deficient V. cholerae; V. cholerae BH1578 lux reporter, luminescence, 6 h; activation, % at 18.7 µM; 0.16% of 350,000 active; in the data active means activation mostly above about 9.7%, no sharp cut-off
SSB-PriA inh: inhibitors of Klebsiella pneumoniae PriA binding to SSB C-terminal tail; 0.6% of 430,000 active; AlphaScreen SSBct-PriA binding, biotinylated peptide; inhibition, % at 33 µM; AID 1272365; in the data active means inhibition mostly above about 37%, no sharp cut-off; inactive means mostly below about 20%;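 further: plate controls were negative control peptide for no effect and reference peptide for full effect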
DUSP3 inh: DUSP3 (human) phosphatase inhibition; recombinant VHR phosphatase, pNPP absorbance; inhibition, % at 13.3 µM; 0.52% of 290,000 active; in the data active means inhibition above about 50%
Target sequence (P51452 whole entry, looked up): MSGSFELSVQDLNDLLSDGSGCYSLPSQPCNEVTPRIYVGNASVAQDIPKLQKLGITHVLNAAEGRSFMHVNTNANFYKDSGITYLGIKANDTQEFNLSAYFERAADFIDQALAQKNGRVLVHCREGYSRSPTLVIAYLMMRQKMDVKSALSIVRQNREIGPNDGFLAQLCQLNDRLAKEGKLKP
3CLpro inhibitor: SARS-CoV 3CLpro protease inhibition; P0C6X7; recombinant SARS-CoV 3CLpro, quenched FRET peptide cleavage; inhibition, % at 6 µM; 0.14% of 290,000 active; AID 1706; in the data active means inhibition above about 12%
TcdB GH inh: blocks C. difficile toxin B glycohydrolase activity | TcdB glycohydrolase enzymatic assay, plate reader | P18177 | inhibition, % at 9.99 µM | 0.24% of 350,000 active; in the data active means inhibition above about 10%
The depositor's hits bear a star; i = inactive; . = not tested or not shown; + = active, no number; ! = not confirmed by another sample.

SMILES	CCHFV vOTU inh	Vc quorum ag	SSB-PriA inh	DUSP3 inh	3CLpro inhibitor	TcdB GH inh
O=c1oc(-c2ccc(Br)cc2)nc2ccccc12	9	0	-12	7	-5	12*
COc1ccc(C(C(=O)NC(C)(C)C)n2c(=O)c(-c3ccco3)nc3ccccc32)cc1 (stereo unspecified)	12	.	.	.	.	0
N#C/C(=C\c1cccnc1)C(=O)NC1CCCCC1	-19	0	-8	5	5	.
COCC(=O)N1CC[C@@H]2[C@H]1c1cc(-c3ccc(OC)cc3)ccc1N(C)[C@H]2CO	.	.	.	.	.	17*
CCCCNC(=O)CCCCn1c(=S)[nH]c2c([nH]c3ccc(OC)cc32)c1=O	8	i	6	2	0	1
CCCNC(=O)Cn1c(=O)n(CC(=O)N2CCCCC2)c(=O)c2sccc21	8	i	-4	56*	1	-2
CCn1nc(C)cc1C(=O)N1CCCC(C(=O)c2ccc(Oc3ccccc3)cc2)C1 (stereo unspecified)	11	.	-6	57*	5	1
CCOc1ccc2cc(S(=O)(=O)N3CCOCC3)ccc2c1	6	74*	-1	2	-4	.
COc1ccc(/C=N/Nc2ncc(Br)cn2)c(OC)c1	0	0	.	88*	-4	0
O=S(=O)(O)c1ccc(O)c2ncccc12	.	.	99*	.	.	.
Cc1ccc2c(c1)c(C1=c3ccccc3=NC1=O)c(O)n2C	0	0	-7	-2	0	2
CC(=O)N(C)C[C@@H]1Oc2cc(/C=C/c3ccccc3)ccc2S(=O)(=O)N([C@H](C)CO)C[C@@H]1C	.	.	.	.	.	13*
Cc1cc(NC(=O)CSc2nnc(CNC(=O)c3c(F)cccc3F)o2)no1	12	i	10	53*	6	1
COc1cc(O)c(C(CCN2CCN(c3ccccc3)CC2)c2ccc3c(c2)OCO3)c(OC)c1 (stereo unspecified)	12	i	42*	26	.	-3
CS(=O)(=O)N1CC(C(=O)N2CCN(C(=O)c3ccco3)CC2)C1	.	.	80*	.	.	.
O=C(C[n+]1ccc(CCSc2ccc(F)cc2)cc1)c1ccccc1	.	0	46*	5	-1	.
N#CCCN(C(=O)COC(=O)CCC(=O)c1cccs1)c1ccccc1	-11	i	0	.	.	0
C[C@@H]1CN([C@@H](C)CO)C(=O)c2cc(NC(=O)C3CCCCC3)ccc2O[C@@H]1CN(C)C(=O)Nc1ccc(C(F)(F)F)cc1	.	.	.	.	.	-1
CC(=O)N1CCN(C(=O)C2(c3cccs3)CCOCC2)CC1	.	.	2	.	.	.
NNC(=O)CN1C(c2ccc(Cl)cc2)=Nc2ccc(Br)cc2C1c1ccccc1 (stereo unspecified)	1	0	16	24	8	.
O=C(Nc1nccs1)c1ccc(NC(=O)C2CC=CCC2C(=O)O)cc1 (stereo unspecified)	14	i	-11	53*	3	1
O=C1CN(CC(=O)N2CCOCC2)c2ccccc2O1	.	.	.	5	-3	.
Cn1nc(CNC(=O)c2ccncc2)c2c1CCCC2	.	.	-16	.	.	.
COCCN1CCCc2ccc(NS(=O)(=O)c3ccc(F)cc3)cc21	.	.	20	.	.	.
CC1(C)CC(=O)c2cc(OCC(=O)NCCCN3CCN(c4ccc(F)cc4)CC3)ccc2O1	-25	i	14	53*	-1	.
SMILES	CCHFV vOTU inh	Vc quorum ag	SSB-PriA inh	DUSP3 inh	3CLpro inhibitor	TcdB GH inh
O=c1c(NCc2ccc(Cl)cc2)nccn1-c1cccc(C(F)(F)F)c1	.	.	54*	.	.	.
Cc1noc(C)c1S(=O)(=O)NCCC(O)c1ccc2c(c1)OCO2 (stereo unspecified)	.	.	8	.	.	.
C=CCn1c(SCC(=O)Nc2nsc(-c3ccccc3)n2)nc2scc(-c3ccc(F)cc3)c2c1=O	.	.	-20	.	.	.
CCn1c(=O)cc(SCC(=O)NCc2ccccn2)c2ccccc21	-3	i	8	55*	4	.
CCOc1ccc(NC(=O)CSc2nc3scc(-c4ccc(C)o4)c3c(=O)n2-c2ccccc2)cc1	.	.	0	.	.	.
Cc1ccc(CNc2nccn(-c3cccc(Cl)c3C)c2=O)cc1	.	.	46*	.	.	.
COc1ccc(-c2ccc(NC(=O)c3cc(Cl)ccc3Cl)cc2)nn1	.	.	1	.	.	.
CCc1c(C)sc(NC(=O)Cn2nc(C)c([N+](=O)[O-])c2C)c1C(N)=O	-3	i	1	53*	1	.
CN1CCN(c2nc3ccc(NC(=O)c4cccc(F)c4)cc3s2)CC1	.	.	-15	.	.	.
Cc1ccc(-c2csc(NC(=O)/C=C/c3ccco3)c2C(=O)O)cc1	7	i	2	22	9	15*
Cc1ccc(OCc2nc(C#N)c(N3CCOCC3)o2)cc1	.	.	82*	.	.	.
Cn1ccc(C(=O)Nc2nc(-c3cc(Cl)sc3Cl)cs2)n1	.	.	-8	.	.	.
[O-]C(=C(C(=S)Nc1ccc(SC(F)F)cc1)[n+]1ccccc1)c1cc(Cl)ccc1Cl	.	.	9	.	.	.
COc1ccc(C(=O)NC(CC(=O)O)c2cc([N+](=O)[O-])ccc2Cl)cc1 (stereo unspecified)	18	i	-16	16	0	0
COc1cccc(OC)c1C(=O)Nc1ccc2c3c(cccc13)CC2	12	17*	7	28	3	.
O=C1CCCN1CCCn1c(SCc2c(F)cccc2F)nc2ccccc2c1=O	.	.	-9	.	.	.
N=C(N)Sc1cn(Cc2cccc(F)c2)c2ccccc12	.	.	45*	.	.	.
CS(=O)(=O)N(Cc1ccc(C(=O)Nc2ccccc2Sc2ccccc2)cc1)c1ccccc1	8	0	-6	14	13*	.
O=C(O)c1ccc(-n2nnc3ccccc32)c([N+](=O)[O-])c1	13	i	0	20	-1	14*
Cc1cc(N)n(-c2nc(-c3ccccc3)cc(=O)[nH]2)n1	.	.	53*!	.	.	.
O=C(NCc1cc(C(F)(F)F)cc(C(F)(F)F)c1)C1CC(c2c(Cl)cccc2Cl)=NO1 (stereo unspecified)	17	0	2	30	6	1
Cc1cnc([N+](=O)[O-])n1CCOC(=O)NC(=O)c1ccc(F)cc1	3	i	3	26	-1	32*
N#Cc1nc(-c2ccccc2Cl)oc1N1CCCCCC1	.	.	94*	.	.	.
COC(=O)C1=C(C)N(Cc2ccc(C(F)(F)F)cc2)C(=NCc2ccccc2)NC1c1cccc(F)c1 (stereo unspecified)	28	.	.	.	.	3
CCCCNC(=O)CCCCCn1c(=O)[nH]c2cc(OC)c(OC)cc2c1=O	-7	i	-7	22	3	.
COCCn1nc(CNC(=O)c2cc(C)on2)cc1-c1ccco1	.	.	1	.	.	.
C=CCc1ccc(OCCn2nnc3ccccc32)c(OC)c1	-9	12	-12	56*	-1	1
C=CCN=c1scc(-c2ccccc2)n1N=Cc1ccccn1	.	.	46*	.	.	.
CC(=O)Nc1nn(C)c2nc3cc(C)ccc3cc12	17	0	-14	28	-2	.
CCOC(=O)c1c(NCC(C)C)c2ccccc2[nH]c1=O	1	17*	-4	9	1	.
